SW480 rereplic: induces DNA re-replication in SW480 colon adenocarcinoma cells | Potency, µM (titrated, usually from 46.1 µM), hits mostly activators | 340,000 compounds, 1.8% hits | SW480 DNA re-replication, Hoechst DNA content imaging, 48 h; note: nearly all actives have a fitted effect of over 55% in size
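Per well, 250 cells were exposed to pinned compound for 48 hr. Nuclear DNA was visualised with Hoechst (40 min, 37 C) and total object intensity recorded by fluorescence scanning.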
Gal4-VP16 FLuc: counter-screen for ROR gamma inhibitors: Gal4-VP16 reporter; Drosophila S2 Gal4-VP16 UAS-luciferase, luminescence, 20 h; Potency, µM (highest dose often 53.6 µM), usual class: inhibitors; 310,000 compounds, 3.5% hits; AID 2546;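 note: Gal4-VP16 expression switched on by copper sulfate through the metallothionein promoter; nearly all actives have a fitted effect of over 50% in size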
MCF10A rerep: induces DNA re-replication in MCF 10a normal breast cells | 350,000 compounds, 2.9% hits | Potency, µM (doses to about 46.1 µM), usual class: activators | MCF 10A DNA re-replication, Hoechst nuclear intensity, 48 h; note: nearly all actives have a fitted effect of over 50% in size
BCR signal inh: inhibitors of chronic active B-cell receptor signaling; ABC-DLBCL IkBa-CBG/CBR reporter, luminescence ratio, 4 h; Potency, µM (doses to about 46.1 µM), usual class: inhibitors; 340,000 compounds, 0.05% hits; active = well fitted inhibition curve with a large enough effect in the signal ratio, with a control signal flat, not every such curve was filed as active; inconclusive = small, poorly fitted or top-dose-only effect, or effect the other way, or a change in a side signal; the % refers to the signal ratio
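Cell line TMD8 (human ABC DLBCL), stably expressing tet-inducible CBG68-IkBa fusion and CBR; IMDM/0.5% FBS; cpd up to 46 uM; dox induction, 4 h, 37C/5% CO2; dual luminescence; green/red ratio; MG132 control.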
RORgamma inh: inhibitors of mouse ROR gamma transcriptional activity; Drosophila S2 Gal4-RORgamma UAS-luciferase reporter, 20 h; Potency, µM (series often up to 53.6 µM), usual class: inhibitors; 310,000 compounds, 5.4% hits; P51450; note: nearly all actives have a fitted effect of over 60% in size
Target sequence (P51450 whole entry, looked up, the tested form may be a part): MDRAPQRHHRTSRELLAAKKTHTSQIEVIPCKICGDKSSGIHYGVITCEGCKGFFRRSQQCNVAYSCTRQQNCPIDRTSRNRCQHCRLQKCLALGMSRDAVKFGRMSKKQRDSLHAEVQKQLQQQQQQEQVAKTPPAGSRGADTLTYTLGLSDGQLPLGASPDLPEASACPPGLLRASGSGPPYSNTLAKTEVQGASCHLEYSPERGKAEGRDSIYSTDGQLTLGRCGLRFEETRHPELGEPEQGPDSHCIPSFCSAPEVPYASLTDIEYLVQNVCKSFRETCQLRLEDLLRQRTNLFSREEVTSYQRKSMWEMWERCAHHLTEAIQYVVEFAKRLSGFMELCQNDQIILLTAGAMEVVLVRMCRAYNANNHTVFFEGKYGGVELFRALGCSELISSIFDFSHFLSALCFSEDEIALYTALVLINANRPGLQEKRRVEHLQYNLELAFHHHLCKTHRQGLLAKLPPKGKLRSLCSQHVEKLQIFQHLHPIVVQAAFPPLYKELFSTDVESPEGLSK
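Drosophila Schneider cells stably carrying a metallothionein-driven Gal4 DBD–ROR gamma fusion and a UAS-Photinus luciferase reporter were exposed to compound for 1 hr, then induced with copper sulfate (700 uM final) for 20 hr at ambient temperature before luminescence reading.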
Giardia killer: kills Giardia lamblia | Giardia lamblia trophozoite viability | 340,000 compounds, 0.15% hits | activity change, % at 7.66 µM, hits read low | AID 540267; in the data active = activity change below about -80%; inconclusive = between about -30% and that limit;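 note: parasites exposed to compound for two days anaerobically before the ATP read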
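Viability, read as ATP luminescence: trophozoites at 100 cells/well, compound added, 48 hrs anaerobic at 37 deg C, then 15-30 min room-temperature development before reading.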
Of the large screens only hits and unclear results are named; the others gave an inactive call. Most compounds without a hit are left out; they make up all but 8.3% or so of the library. Unless noted, calls come from the whole dose curve; as a rule, active = well fitted curve in the direction sought with a large enough effect; inconclusive = small, poorly fitted or top-dose-only effect, or another doubt; inactive = no such curve, though single readings can be large; an effect the other way counts as inactive or inconclusive.

CCN(CC(=O)Nc1ccc(NC(C)=O)cc1)C(=O)/C=C/c1ccco1	none (no result: Gal4-VP16 FLuc, RORgamma inh)
CCOC(=O)c1c(CSC(=N)N)n(-c2ccc(Br)cc2)c2cc(Br)c(OC(C)=O)cc12	SW480 rereplic inconclusive, Gal4-VP16 FLuc inconclusive, MCF10A rerep 10.3µM, BCR signal inh inconclusive, RORgamma inh inconclusive
Cn1c(Cc2nc(-c3cnccn3)no2)nnc1SCC(=O)Nc1ccccc1	BCR signal inh inconclusive
O=C1C(c2ccnc3ccccc23)=C(O)c2ccccc21	Gal4-VP16 FLuc inconclusive, MCF10A rerep inconclusive, RORgamma inh 5.01µM, Giardia killer inconclusive
Fc1ccc(CN2CCN(C(c3ccccc3)c3ccccc3)CC2)cc1	none
O=C(NC(=S)Nc1ccc2oc(-c3cccnc3)nc2c1)c1cccc(Cl)c1	MCF10A rerep inconclusive, RORgamma inh 20µM, Giardia killer inconclusive
Cc1cccc(C2=NN(c3ccccc3)[C@H](CO)[C@H]2c2ccccc2)c1	SW480 rereplic 16.4µM, MCF10A rerep 2.31µM
CC(C)Cc1ccc(C(C)C(=O)Nc2ccc(O)cc2)cc1 (stereo not drawn)	Gal4-VP16 FLuc 18µM, BCR signal inh inconclusive, RORgamma inh inconclusive
OCC[C@H]1C[C@H](O)[C@@H](O)[C@@]2(Cc3ccccc3O2)O1	none (no result: Gal4-VP16 FLuc, RORgamma inh)
CC(C)(C)n1nc2c(c1NC(=O)c1ccccc1S(=O)(=O)C(F)F)CS(=O)(=O)C2	none
CC(C)C(=O)NC(=S)Nc1nnn(C)n1	Gal4-VP16 FLuc inconclusive, RORgamma inh 14.1µM
Cc1ccc2sc(N(CCCN(C)C)C(=O)c3ccc(S(=O)(=O)N4CCc5ccccc5C4)cc3)nc2c1C	SW480 rereplic 3.66µM, MCF10A rerep inconclusive (no result: Gal4-VP16 FLuc, RORgamma inh)
O=C(N/N=C\c1cccc(OC(=O)c2ccco2)c1)c1ccc2c(c1)OCO2	SW480 rereplic inconclusive, Gal4-VP16 FLuc 6.3µM, BCR signal inh inconclusive, RORgamma inh 14µM
CC(N=C1CC(C)(C)CC(=O)/C1=C(/O)CCCN1C(=O)c2ccccc2C1=O)C(=O)O (stereo not drawn)	BCR signal inh inconclusive
CCCOc1ccc(CCc2n[nH]c(=S)n2-c2ccccc2)cc1	RORgamma inh 2.8µM
O=C(CN1CCCC1)Nc1ccc(OC(F)(F)F)cc1	RORgamma inh inconclusive
COc1cccc(C2=NOC(C(=O)NCc3ccc(F)cc3)C2)c1 (stereo not drawn)	MCF10A rerep 0.731µM, BCR signal inh inconclusive
O=[N+]([O-])c1cccnc1N1CCN(c2ccccc2F)CC1	BCR signal inh inconclusive
Cc1ccc(/C=C/c2nc3ccccc3[nH]2)o1	SW480 rereplic inconclusive, MCF10A rerep inconclusive, BCR signal inh inconclusive, RORgamma inh 11µM, Giardia killer inconclusive
COc1cc(NS(C)(=O)=O)ccc1Cc1c2ccccc2nc2ccccc12	none (no result: SW480 rereplic, MCF10A rerep, BCR signal inh, Giardia killer)
Cc1ccc2nc(Cl)c3cc(C(=O)N(CCN(C)C)Cc4ccco4)sc3c2c1	SW480 rereplic inconclusive, MCF10A rerep 16µM
CSc1nsc(SCC(=O)Nc2ccc(C(N)=O)cc2)n1	Gal4-VP16 FLuc inconclusive, RORgamma inh 3.2µM
CCCC(=O)NC(=S)Nc1ccccc1N1CCOCC1	Gal4-VP16 FLuc inconclusive, RORgamma inh 11µM
O=C(N/N=C/c1ccccn1)c1ccc(Cl)c(Cl)c1	Gal4-VP16 FLuc 0.631µM, BCR signal inh inconclusive, RORgamma inh inconclusive (no result: SW480 rereplic, MCF10A rerep, Giardia killer)
CCc1ccccc1NNC(=O)c1snnc1C	SW480 rereplic 11.6µM, MCF10A rerep inconclusive
CCN1C(=O)/C(=C\C=C\c2ccccc2[N+](=O)[O-])SC1=S	SW480 rereplic inconclusive, MCF10A rerep 4.11µM
CCOc1ccc(S(=O)(=O)Nc2cccc(C(=O)NCC(C)(C)N3CCOCC3)c2)cc1	none (no result: Gal4-VP16 FLuc, RORgamma inh)
CCOc1ccc2nc(NC(=O)c3cnc(C)cn3)sc2c1	Gal4-VP16 FLuc 5.62µM, MCF10A rerep inconclusive, RORgamma inh 1.78µM
CN1C(=O)c2ccc(C(=O)NCc3ccco3)cc2C1=O	none
O=C1CCCC2=C1C(c1ccc(Cl)cc1)C1C(=O)c3ccccc3C1=N2 (stereo not drawn)	SW480 rereplic 15µM, MCF10A rerep 13µM, BCR signal inh inconclusive

Screens deposited in PubChem by National Center for Advancing Translational Sciences (NCATS).
